This note sets out measurements from PubChem BioAssay AID1992 (Sanford-Burnham Center for Chemical Genomics, 2009).

The campaign covered roughly 50,000 compounds. About 350 (0.7%) were called active. The entries come from a sample that favours actives as a whole. Values without a mark were called inactive. Cut-off read from the data, not from the text of the source: active = inhibition above about 60%; inactive = the rest.

Dual specificity protein phosphatase 3 (Homo sapiens), sequence (P51452 whole entry, looked up): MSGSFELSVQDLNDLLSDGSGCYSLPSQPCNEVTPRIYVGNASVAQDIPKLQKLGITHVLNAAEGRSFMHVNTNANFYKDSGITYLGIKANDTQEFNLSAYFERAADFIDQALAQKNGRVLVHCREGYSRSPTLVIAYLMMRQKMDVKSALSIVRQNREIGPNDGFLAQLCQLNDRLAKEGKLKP

The assay addresses Dual specificity protein phosphatase 3 (Homo sapiens) (UniProt P51452). In words: human DUSP3 activity blockers – biochemical, colorimetric, HTS, primary screen (AID 1992). The note with it: recombinant VHR phosphatase, colorimetric substrate read-out; at 20 µM; active compounds read high.
Usually inhibition stands for the drop in the measured response relative to a control, in per cent. `Cc1ccccc1NCC(=O)N/N=C\c1cc([N+](=O)[O-])cc(Br)c1O`: the inhibition was 31.8%.

For `Cc1ccc(S(=O)(=O)N(Cc2ccccc2)c2ccccc2C(=O)NC2CCCC2)cc1`, the inhibition is -20.6%.

As to `CCOC(=O)C1=C(O)CSC1=Nc1cccc(Cl)c1`, the inhibition is -1.6%.

In the case of `CCN(CC)C(=O)CSc1nc(O)c(Cc2ccccc2)c(=O)n1-c1ccc(OC)cc1`, the inhibition is 26.5%.

As to `O=C1/C(=C/c2ccc(-c3ccc(Cl)cc3C(=O)O)o2)Sc2ccccc21`, the inhibition is 15.2%.

As for `Cc1ccc(N2C(=O)/C(=C/N3CCOCC3)c3ccccc3C2=O)cc1`, the inhibition is 13.6%.

`CCOC(=O)c1ccc(NC(=O)/C(C#N)=C2\NC(C)(C)Cc3ccccc32)cc1`: the inhibition was -14%.

As for `Cc1cc2c(cc1C)-c1nc3ccccc3c(=O)n1C(C)(C)C2`, the inhibition was -9.1%.

For the compound `COc1cccc(OCCOc2cccc(/C=C3/SC(=S)N(Cc4ccccc4)C3=O)c2)c1`, the inhibition was 112% (active).

As for `CCOC(=O)c1c(N2C(=O)C3CC(C)=C(C)CC3C2=O)sc2c1CCCC2` (stereo not drawn), the inhibition was -3.1%.

Take `COc1ccc(C(=O)NC2CC(C)(C)NC(C)(C)C2)cc1OC`: the inhibition is -52.9%.

As to `COc1ccc(CN=CC2=C(O)CC(c3ccccc3)CC2=O)cc1` (stereo not drawn), the inhibition is 15.4%.

Regarding `Cc1ccc(-c2ccc(/C=C3\Sc4ccccc4C3=O)o2)c([N+](=O)[O-])c1`, the inhibition is -37.5%.

Consider `O=C(Nc1c(Cl)cccc1Cl)c1ccc(Cl)c(Cl)c1`, for which the inhibition was -2%.

`O=S(=O)(O)c1nc2ccccc2n1-c1ccccc1`: the inhibition was 91.8% (active).

On to `O=C(O)CCN1C(=O)/C(=C/c2ccc(-c3cc(Cl)ccc3Cl)o2)SC1=S`, for which the inhibition was 73% (active).

As for `O=c1[nH]c(=S)n(-c2cccc(Cl)c2)c(O)c1/C=C1/C=CC=N1`, the inhibition was 87.4% (active).

Take `COC(=O)c1cc(C(=O)Nc2ncccc2C)cc([N+](=O)[O-])c1`: the inhibition is 7.6%.

In the case of `O=C1C=CC2=C3Oc4c(ccc5cc(O)ccc45)C(c4ccccc4C(=O)O)C3C=CC2=C1` (stereo not drawn), the inhibition is 85.5% (active).

`Cc1cc(C)c2nc3s/c(=C\c4ccc(-c5ccccc5C(=O)O)o4)c(=O)n3c2c1`: the inhibition is 69.3% (active).

For `Cc1cc(Br)cc(/C=N/NC(=O)c2cncc(Br)c2)c1O`, the inhibition was -16.6%.

Turning to `Cc1ccc2c(N)c(C(=O)c3ccccc3)sc2n1`, the inhibition is -19.7%.

`CC1=NN(c2cccc(Cl)c2)C(=O)/C1=C\c1c(C)[nH]n(-c2ccccc2)c1=O`: the inhibition is -29.9%.

For `O=C1C=CC(=O)N1Nc1c(Cl)cc(Cl)cc1Cl`, the inhibition is 102% (active).

As to `O=C1NC(=S)N(c2ccc(Cl)cc2)C(=O)/C1=C/c1ccc(-c2ccccc2C(=O)O)o1`, the inhibition is 95.3% (active).

For `O=C(O)c1cc(-c2ccc(C=C3C(=O)c4ccccc4C3=O)o2)ccc1O`, the inhibition is 9.3%.

On to `CC(=O)Nc1ccc(S(=O)(=O)Nc2cccc(-c3nc4ccccc4[nH]3)c2)cc1`, for which the inhibition was -3%.

With `COc1ccccc1NC(=O)C1=C(C)Nc2sc(C#N)c(N)c2C1c1ccco1` (stereo not drawn), the inhibition is 4.4%.

In the case of `CC1=NN(c2ccc(S(N)(=O)=O)cc2)C(=O)/C1=C\c1ccc(-c2ccc(C(=O)OC(C)C)cc2)o1`, the inhibition was -1.6%.

With `Cc1cc2c(cc1C)NC(CC(=O)Nc1ccccc1C(F)(F)F)C(=O)N2` (stereo not drawn), the inhibition is -0.3%.

Consider `CCOc1cc(/C=N/n2cnnc2)ccc1OCCOc1ccccc1C`, for which the inhibition is -20.4%.

As to `CCOC(=O)c1sc(C)c(C(N)=O)c1N`, the inhibition was 0.2%.

For `O=C(NCCCn1ccnc1)c1ccccc1[N+](=O)[O-]`, the inhibition was 5.9%.

Consider `CCOC(=O)c1ccc(NC(=O)c2cc(OCC)cc(OCC)c2)cc1`, for which the inhibition is -14.7%.

Turning to `O=C(CSc1ccccc1C(=O)O)c1ccc(-c2ccccc2)cc1`, the inhibition is 2.1%.

Regarding `Cc1ccc(C)c(OCc2nnc(NC(=O)c3ccccc3)s2)c1`, the inhibition is 5.1%.

Take `O=C1S/C(=C/c2ccc(-c3ccc(Cl)cc3Cl)o2)C(=O)N1c1ccccc1`: the inhibition was -7.5%.

Turning to `CC(NC(=O)C1CC(=O)N(c2ccc(Br)cc2)C1)c1ccccc1` (stereo not drawn), the inhibition is 16.1%.

In the case of `CC1=NN(c2ccc(S(N)(=O)=O)cc2)C(=O)/C1=C\c1ccc(-c2cc([N+](=O)[O-])ccc2C)o1`, the inhibition was 77.1% (active).

In the case of `COc1ccc(C=O)c2c(O)cccc12`, the inhibition is 2.1%.

For `Cc1cccc(NC(=O)c2cc(-c3ccc(Br)cc3)nc3ccccc23)n1`, the inhibition was -30.2%.

Turning to `CC12CCC(CC1=O)C(C)(C)N2` (stereo not drawn), the inhibition is -18.3%.

Turning to `O=C1C2C(C(=O)N1/N=C/C=C/c1ccccc1)C1C=CC2C12CC2` (stereo not drawn), the inhibition was -11.9%.

Consider `CC(C)CN1C(=O)/C(=C/c2cccc(Oc3ccccc3)c2)SC1=S`, for which the inhibition was -0.1%.

As to `Cc1cccc(NC(=O)CCCOc2ccccc2)c1C`, the inhibition was -23.5%.

As for `O=C1N/C(=N\N=C\c2ccccc2O)SC1Cc1cccc(C(F)(F)F)c1` (stereo not drawn), the inhibition was -19.6%.

`COc1cc(C(=O)Nc2cccc3nsnc23)cc(OC)c1OC`: the inhibition was -4.9%.

Consider `CCOc1ccc(N2C(=O)S/C(=C\c3ccccc3OC)C2=O)cc1`, for which the inhibition was -12.5%.

In the case of `CCOC(=O)CCCN1C(=O)/C(=C/c2ccccc2)SC1=S`, the inhibition was -3.8%.

With `CC(=O)Oc1ccc(/C=C2\C=C(c3ccc(Br)cc3)OC2=O)c(OC(C)=O)c1`, the inhibition is 5.9%.

With `Cc1ccc(/C=N/c2nc3ccc(Br)cc3s2)c(O)c1`, the inhibition was -5%.

In the case of `CC1(C)CC(NC(=O)c2ccccc2C(=O)O)CC(C)(C)N1`, the inhibition was -26.8%.

As for `CC(=Nc1cc(Cl)ccc1O)c1c(-c2ccccc2)[nH]n(-c2nc3ccccc3s2)c1=O`, the inhibition is 2.5%.

For the compound `O=C(NCCN1CCOCC1)c1cc2nc(-c3ccc([N+](=O)[O-])cc3)cc(C(F)(F)F)n2n1`, the inhibition is -23.4%.

In the case of `CC(C)c1ccc(NC(=O)CN(c2ccc(Oc3ccccc3)cc2)S(C)(=O)=O)cc1`, the inhibition is -26.4%.

In the case of `Cc1cc(C=C2C(=O)NC(=S)NC2=O)c(C)n1-c1ccc(F)cc1`, the inhibition was 0.6%.

Consider `Cc1nc2cc(-c3ccc(Br)cc3)[nH]n2c(=O)c1C`, for which the inhibition is 10.2%.

With `COc1ccc(Nc2ncnc3ccc(Br)cc23)cc1`, the inhibition was 0.8%.

For `O=C(Nc1cc(C(F)(F)F)cc(C(F)(F)F)c1)c1ccco1`, the inhibition was -7.4%.

For the compound `COc1ccccc1OCCOc1ccc(/C=N/n2cnnc2)cc1`, the inhibition is 14.5%.

Regarding `O=C(CC1Nc2ccccc2NC1=O)Nc1ccccc1NC(=O)CC1Nc2ccccc2NC1=O` (stereo not drawn), the inhibition is 97.7% (active).

Regarding `COc1ccccc1-n1c(=S)[nH]c2ccccc2c1=O`, the inhibition was 5.2%.

`O=c1oc2c(-c3cc(Cl)ccc3Cl)cc(O)cc2s1`: the inhibition was 14%.

On to `Cc1ccc(NC(=O)CC2Nc3cc(C)c(C)cc3NC2=O)cc1` (stereo not drawn), for which the inhibition was 33.7%.

Regarding `CCOc1ccc(N2C(=O)NC(=O)/C(=C/c3ccc(-c4ccccc4[N+](=O)[O-])o3)C2=O)cc1`, the inhibition is 19%.

On to `Cc1cc(OCC(=O)Nc2cccnc2)ccc1Cl`, for which the inhibition is -1.1%.

Turning to `Fc1cnc(NN=Cc2cccs2)nc1N1CCOCC1`, the inhibition was -10.8%.

As for `COC(=O)Nc1ccc(S(=O)(=O)N2CCN(c3ccccc3OC)CC2)cc1`, the inhibition was -59.1%.

Take `Cc1ccc(-c2cc(C(=O)N3CC(C)CC(C)C3)c3ccccc3n2)cc1C` (stereo not drawn): the inhibition is 30.2%.

Consider `O=C1c2cccc3cc(Br)cc(c23)C(=O)N1Nc1ccccc1`, for which the inhibition is -21.6%.

For the compound `O=C(NCc1ccccc1)c1ccc(CN2CCN(c3ccccc3)CC2)cc1`, the inhibition was 5.6%.

As to `C=CCc1ccccc1OCCOc1c(I)cc(/C=C2/SC(=S)N(C)C2=O)cc1OC`, the inhibition is -23.1%.

As to `Nc1ccc2nc(Sc3nc4ccc([N+](=O)[O-])cc4s3)sc2c1`, the inhibition is -10.9%.
